Data on 110 sequences can be found in the supplement of paper PMC4166925.

± gives the standard deviation of the averaged measurements. The full ranking holds about 33,000 sequences; the median of “E-score (dimensionless, -0.5 to 0.5)” is about -0.046, and the highest 2% start at about 0.36. The entries come from a sample that favours the highest values as a whole.
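Also: protein at 200 nM in PBS on universal double-stranded arrays.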

In the test the test system is T1, SpTbr T-box DNA-binding domain (GST fusion).
T1 sequence: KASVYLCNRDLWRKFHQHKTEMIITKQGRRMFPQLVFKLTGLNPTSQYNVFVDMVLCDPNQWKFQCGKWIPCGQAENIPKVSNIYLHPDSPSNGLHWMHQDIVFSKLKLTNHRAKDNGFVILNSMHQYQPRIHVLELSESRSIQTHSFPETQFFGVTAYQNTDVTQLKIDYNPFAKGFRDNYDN
The experiment in a line: PBM E-score of 8-mer (E-score (dimensionless, -0.5 to 0.5)); Tbr is Tbrain of the sea star Patiria miniata (Pm) or the sea urchin Strongylocentrotus purpuratus (Sp); higher = stronger binding preference. The note with it: the construct has about 5 more residues each side. On the procedure: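 Universal protein-binding microarray (Agilent AMADID 016060, 60-bp probes with a 35-bp variable region) incubated with 200 nM GST-fused Strongylocentrotus purpuratus Tbr T-box DNA-binding domain (residues 362-554) in PBS pH 7.5. Scored for every ungapped 8-mer (given with its reverse complement) as E-score (range -0.5 to 0.5; >0.45 counts as bound) and Z-score of median probe intensity. Two replicate arrays (datasets 1 and 2).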
In the case of ACCGTGTG, the “PBM E-score of 8-mer” value came to 0.203 ± 0.052.

For the sequence TCATTGGA, the “PBM E-score of 8-mer” value came out at -0.0638 ± 0.031.

GGCACCGA: the “PBM E-score of 8-mer” value is -0.122 ± 0.1.

Take AACGTGCG: the “PBM E-score of 8-mer” value is 0.32 ± 0.0051.

As to GGGGTACC, the “PBM E-score of 8-mer” value came out at -0.1738 ± 0.00025.

With GCAACAAC, the “PBM E-score of 8-mer” value turned out to be 0.0625 ± 0.016.

For GCACCCTA, the “PBM E-score of 8-mer” value was 0.118 ± 0.032.

Consider ATAACACC, for which the “PBM E-score of 8-mer” value turned out to be 0.457 ± 0.0069.

Turning to GAGTTACC, the “PBM E-score of 8-mer” value is 0.144 ± 0.011.

GGACACCA: the “PBM E-score of 8-mer” value amounted to 0.183 ± 0.045.

Turning to TCAACAAA, the “PBM E-score of 8-mer” value turned out to be -0.0651 ± 0.048.

With ACGCGTGC, the “PBM E-score of 8-mer” value amounted to 0.149 ± 0.066.

Turning to AGTGTTGC, the “PBM E-score of 8-mer” value was 0.346 ± 0.0099.

As to GAGCCAGC, the “PBM E-score of 8-mer” value is 0.0706 ± 0.066.

Regarding AGTTAACA, the “PBM E-score of 8-mer” value is 0.334 ± 0.023.

Consider ACTCGACA, for which the “PBM E-score of 8-mer” value is 0.24 ± 0.029.

For the sequence GACGTTCC, the “PBM E-score of 8-mer” value was -0.197 ± 0.016.

AACCTGAC: the “PBM E-score of 8-mer” value is 0.121 ± 0.003.

With AACAATGA, the “PBM E-score of 8-mer” value was 0.0839 ± 0.096.

With CGATCACA, the “PBM E-score of 8-mer” value stood at 0.396 ± 0.0068.

For ATCCTGTA, the “PBM E-score of 8-mer” value was -0.104 ± 0.036.

On to AGACGACT, for which the “PBM E-score of 8-mer” value came out at -0.202 ± 0.093.

As to CTTGACAC, the “PBM E-score of 8-mer” value was found to be 0.436 ± 0.0093.

Take CCAGCTTC: the “PBM E-score of 8-mer” value was -0.142 ± 0.058.

Turning to ACCTGTAA, the “PBM E-score of 8-mer” value amounted to 0.154 ± 0.021.

For the sequence GTCGCAAA, the “PBM E-score of 8-mer” value is 0.0958 ± 0.038.

Take CCCGACAA: the “PBM E-score of 8-mer” value was 0.154 ± 0.02.

In the case of ACTTAATG, the “PBM E-score of 8-mer” value is -0.1 ± 0.055.

Consider CACGCCCC, for which the “PBM E-score of 8-mer” value worked out at 0.24 ± 0.013.

Regarding GCGTGAAA, the “PBM E-score of 8-mer” value worked out at 0.4597 ± 0.0039.

Take GGTTCGCA: the “PBM E-score of 8-mer” value came out at 0.378 ± 0.0054.

For the sequence ATGTGTTC, the “PBM E-score of 8-mer” value is 0.111 ± 0.064.

For the sequence AGTGTGGC, the “PBM E-score of 8-mer” value was 0.33 ± 0.014.

AACCTCAC: the “PBM E-score of 8-mer” value came out at 0.182 ± 0.034.

In the case of CCTGTGAA, the “PBM E-score of 8-mer” value stood at 0.363 ± 0.011.

Take GCGTCAAC: the “PBM E-score of 8-mer” value amounted to 0.3857 ± 0.0035.

GGCTCACA: the “PBM E-score of 8-mer” value was 0.161 ± 0.053.

Take CATCGCAC: the “PBM E-score of 8-mer” value is 0.376 ± 0.019.

With TGTGCGAA, the “PBM E-score of 8-mer” value turned out to be 0.458 ± 0.0092.

Regarding CTAACACC, the “PBM E-score of 8-mer” value was determined as 0.464 ± 0.005.

In the case of AGTCGCAG, the “PBM E-score of 8-mer” value was 0.0537 ± 0.061.

In the case of AACACCAG, the “PBM E-score of 8-mer” value is 0.317 ± 0.028.

As for AATCAGTC, the “PBM E-score of 8-mer” value is -0.0936 ± 0.015.

For the sequence CACTCTCA, the “PBM E-score of 8-mer” value is 0.317 ± 0.00081.

ATGTAGGG: the “PBM E-score of 8-mer” value was -0.355 ± 0.013.

In the case of CGGAATGC, the “PBM E-score of 8-mer” value stood at -0.214 ± 0.051.

ACACCTCG: the “PBM E-score of 8-mer” value is 0.4804 ± 0.0036.

In the case of AGGCGTGA, the “PBM E-score of 8-mer” value is 0.4754 ± 0.0047.

On to CGGTGACA, for which the “PBM E-score of 8-mer” value was 0.326 ± 0.026.

As to GGACTTGA, the “PBM E-score of 8-mer” value amounted to -0.12 ± 0.047.

Regarding AGTGTTTA, the “PBM E-score of 8-mer” value is 0.245 ± 0.062.

Regarding GAACCTTA, the “PBM E-score of 8-mer” value is -0.0824 ± 0.12.

Take CCTATTCG: the “PBM E-score of 8-mer” value was -0.116 ± 0.11.

As for CATCGACA, the “PBM E-score of 8-mer” value was found to be 0.222 ± 0.013.

As to CCCTTAGG, the “PBM E-score of 8-mer” value is 0.00499 ± 0.015.

For the sequence ACTAACAC, the “PBM E-score of 8-mer” value turned out to be 0.402 ± 0.0071.

Turning to AGTCACGC, the “PBM E-score of 8-mer” value is 0.3794 ± 0.0033.

In the case of AGGTGAAA, the “PBM E-score of 8-mer” value is 0.266 ± 0.045.

Take ATCTGTAG: the “PBM E-score of 8-mer” value was found to be -0.206 ± 0.018.

As for TGGGTGAA, the “PBM E-score of 8-mer” value turned out to be -0.137 ± 0.0066.

Take AACACGAT: the “PBM E-score of 8-mer” value was 0.291 ± 0.022.

Turning to ACTCATAA, the “PBM E-score of 8-mer” value stood at -0.0942 ± 0.0043.

In the case of AATCTGAT, the “PBM E-score of 8-mer” value was -0.25 ± 0.015.

For the sequence CCTAACTC, the “PBM E-score of 8-mer” value is -0.0227 ± 0.032.

Consider ACAGTGTG, for which the “PBM E-score of 8-mer” value is 0.338 ± 0.011.

Consider ACACCGGT, for which the “PBM E-score of 8-mer” value stood at 0.246 ± 0.055.

As for GTCAAGGA, the “PBM E-score of 8-mer” value is -0.0692 ± 0.085.

With TCATTTAA, the “PBM E-score of 8-mer” value turned out to be -0.193 ± 0.036.

ACGGTGAT: the “PBM E-score of 8-mer” value was 0.115 ± 0.028.

On to AGCGCGAG, for which the “PBM E-score of 8-mer” value was 0.306 ± 0.017.

Consider ACACGTGG, for which the “PBM E-score of 8-mer” value was 0.299 ± 0.02.

With CACACTTC, the “PBM E-score of 8-mer” value is 0.4456 ± 0.0039.

In the case of GAGGTGAA, the “PBM E-score of 8-mer” value stood at 0.198 ± 0.0028.

AGGTGGAG: the “PBM E-score of 8-mer” value is 0.158 ± 0.025.

As for GGTGTTTA, the “PBM E-score of 8-mer” value came to 0.386 ± 0.015.

Turning to TGTGCCAA, the “PBM E-score of 8-mer” value turned out to be 0.364 ± 0.021.

With AATCTCTC, the “PBM E-score of 8-mer” value was -0.1 ± 0.11.

For ATAACGCC, the “PBM E-score of 8-mer” value is 0.28 ± 0.032.

For the sequence CACACCGC, the “PBM E-score of 8-mer” value was found to be 0.332 ± 0.037.

For the sequence AATTCACA, the “PBM E-score of 8-mer” value came out at 0.297 ± 0.035.

Take CACACTTA: the “PBM E-score of 8-mer” value turned out to be 0.447 ± 0.0064.

In the case of GAAGTAAA, the “PBM E-score of 8-mer” value was -0.281 ± 0.027.

Consider GATGACCC, for which the “PBM E-score of 8-mer” value came out at 0.12 ± 0.0038.

Regarding AGCGCGAT, the “PBM E-score of 8-mer” value is 0.276 ± 0.009.

Consider GACGGGCC, for which the “PBM E-score of 8-mer” value is -0.12 ± 0.046.

Consider CCCCTTTC, for which the “PBM E-score of 8-mer” value amounted to -0.132 ± 0.052.

On to AAGTGAGG, for which the “PBM E-score of 8-mer” value is 0.2725 ± 0.0021.

In the case of TATATCAA, the “PBM E-score of 8-mer” value was found to be -0.174 ± 0.03.

In the case of GAGTCGAC, the “PBM E-score of 8-mer” value is 0.107 ± 0.061.

As to AAGCGGTG, the “PBM E-score of 8-mer” value was -0.1161 ± 0.00078.

ACCTGTGA: the “PBM E-score of 8-mer” value was 0.3985 ± 0.0028.

Turning to CACTTGTA, the “PBM E-score of 8-mer” value amounted to 0.116 ± 0.046.

For GGCAACAC, the “PBM E-score of 8-mer” value stood at 0.3658 ± 0.00072.

Turning to CGACACCG, the “PBM E-score of 8-mer” value was found to be 0.257 ± 0.037.

Consider ACACATAT, for which the “PBM E-score of 8-mer” value is 0.407 ± 0.0072.

In the case of AAGGGTGA, the “PBM E-score of 8-mer” value worked out at 0.136 ± 0.04.

In the case of GGTGAAAC, the “PBM E-score of 8-mer” value is -0.0179 ± 0.017.

As to AGTCCTGG, the “PBM E-score of 8-mer” value stood at -0.262 ± 0.021.

In the case of CGAGGTCA, the “PBM E-score of 8-mer” value turned out to be 0.0539 ± 0.041.

ACGCTGAG: the “PBM E-score of 8-mer” value worked out at -0.115 ± 0.075.

Regarding ACACTTAC, the “PBM E-score of 8-mer” value amounted to 0.4 ± 0.024.

With ACATCCAG, the “PBM E-score of 8-mer” value amounted to 0.11 ± 0.03.

Take GGCACCTA: the “PBM E-score of 8-mer” value came to 0.382 ± 0.015.

For CTGTCAGA, the “PBM E-score of 8-mer” value is 0.207 ± 0.025.

Consider CGGTAGCA, for which the “PBM E-score of 8-mer” value turned out to be 0.276 ± 0.031.

AGCATAAT: the “PBM E-score of 8-mer” value is -0.177 ± 0.0018.

In the case of GCTTCGCA, the “PBM E-score of 8-mer” value was 0.358 ± 0.017.

Regarding CACACATG, the “PBM E-score of 8-mer” value was found to be 0.383 ± 0.021.

For the sequence CCGTGTGC, the “PBM E-score of 8-mer” value is 0.0129 ± 0.03.

As for GTCAATAA, the “PBM E-score of 8-mer” value is 0.129 ± 0.034.
